The list is not random: actives were taken first. Their share in the collection is about 18%.
TGFb SMAD3 inh: inhibitors of TGF-b signaling; AID 588855; HepG2 CAGA-GFP TGF-b/SMAD3 reporter, GFP fluorescence, 18 h; TGF-beta stimulated, 500 pg/mL final; Potency, µM (titrated, usually from 46.1 µM), usual class: inhibitors; hit rate 1.2% among 410,000; further: nearly all actives have a fitted effect of over 65% in size
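Smad-responsive CAGA-GFP expression was quantified in HEPG2 cells exposed to compounds and 500 pg/mL final TGF-beta for 18 h at 37 degrees C; unstimulated wells defined full inhibition.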
DT40 TDP1 no CPT: qHTS for Inhibitors of human tyrosyl-DNA phosphodiesterase 1 (TDP1): qHTS in cells in absence of CPT; DT40 Tdp1-/- hTDP1 cells, no CPT, ATP luminescence, 48 h; Potency, µM (top dose mostly 46.2 µM), actives largely listed as inhibitors; hit rate 15% among 420,000; further: nearly all actives have a fitted effect of over 55% in size
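Growth of hTDP1-complemented DT40 Tdp1-knockout cells is measured by ATP luminescence after at least 48 hr compound exposure at 37 °C, with DMSO substituting for the 20 nM CPT used in the parallel screen.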
TDP1 block: TDP1 (human) enzyme inhibition. Q9NUW8. recombinant TDP1, AlphaScreen DNA substrate cleavage. Potency, µM (doses to about 130 µM), most hits filed as inhibitors. hit rate 0.28% among 350,000. AID 485290; further: nearly all actives have a fitted effect of over 40% in size
Target sequence (Q9NUW8 whole entry, looked up): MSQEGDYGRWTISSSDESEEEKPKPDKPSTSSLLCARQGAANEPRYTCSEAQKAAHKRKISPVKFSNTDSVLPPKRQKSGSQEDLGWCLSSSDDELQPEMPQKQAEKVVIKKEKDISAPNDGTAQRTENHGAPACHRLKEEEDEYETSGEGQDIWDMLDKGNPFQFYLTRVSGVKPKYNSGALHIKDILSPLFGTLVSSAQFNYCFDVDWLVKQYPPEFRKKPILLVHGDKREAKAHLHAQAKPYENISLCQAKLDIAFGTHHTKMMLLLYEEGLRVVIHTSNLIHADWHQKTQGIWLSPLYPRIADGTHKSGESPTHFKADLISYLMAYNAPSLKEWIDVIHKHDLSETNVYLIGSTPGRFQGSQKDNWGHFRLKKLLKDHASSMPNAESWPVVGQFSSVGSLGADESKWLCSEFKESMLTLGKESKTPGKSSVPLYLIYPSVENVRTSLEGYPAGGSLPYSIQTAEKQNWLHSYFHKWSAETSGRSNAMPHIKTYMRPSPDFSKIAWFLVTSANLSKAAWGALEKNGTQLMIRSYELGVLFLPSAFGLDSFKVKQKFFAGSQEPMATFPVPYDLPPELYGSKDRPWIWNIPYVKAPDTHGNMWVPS
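Recombinant human Tdp1 (E. coli-expressed, 1 nM final) preincubated with compounds 15 min at room temperature, then 5'-biotin/3'-phosphotyrosine-FITC DNA substrate (15 nM final) added for 5 min. AlphaScreen beads (10 ug/ml final) added 10 min; cleavage lowers signal.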
DT40 TDP1 CPT: DT40-hTDP1 cell growth loss with CPT | chicken DT40 Tdp1-/-;hTDP1 cells + 20 nM CPT, ATP luminescence, 48 h | Potency, µM (doses to about 46.2 µM), most hits filed as inhibitors | hit rate 12% among 420,000 | AID 686979; further: nearly all actives have a fitted effect of over 55% in size
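Chicken DT40 Tdp1-/- cells stably complemented with human TDP1 were seeded at 400 cells/well in medium containing 20 nM camptothecin, exposed to pin-transferred compounds, and grown at 37 °C for at least 48 hr. Viability was read as ATP luminescence.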
IL-1B inflam inh: blocks inflammasome-driven IL-1 beta release | activity change, % at 57.5 µM | hit rate 4.7% among 360,000 | THP-1 LPS/ATP IL-1B secretion, AlphaLISA, 16 h; active compounds read low; in the data active means activity change below about -50%; inconclusive means mostly about -30% to -49%
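THP-1 cells pretreated 1 hr with compounds (up to 57.5 uM final), then stimulated with LPS (250 ng/mL final) plus ATP (1.25 mM final); secreted IL-1B measured by AlphaLISA after 16 hr, decreased signal indicating inhibition.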
HepG2 tox: HepG2 cytotoxicity, counter-screen for TGF-b inhibitors | hit rate 0.76% among 410,000 | Potency, µM (top dose mostly 46.1 µM), usual class: cytotoxic | HepG2 CAGA-GFP viability, ATP luminescence, 18 h
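HepG2 CAGA-GFP cells (1000/well, DMEM with 1% FBS) received compound, then TGF-beta at 500 pg/mL final, and were incubated 18 hours at 37 degrees C. Viability was read by CellTiter-Glo luminescence. Media-only wells were set as complete cell-killing and DMSO as no toxicity.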
Large screens that a line does not name were inactive; ! = not active in a repeat. Unless noted, the call rests on the fitted dose curve; in most records, active means well fitted curve in the direction sought with a large enough effect; inconclusive means small, poorly fitted or top-dose-only effect, or another doubt; inactive means no such curve, though single readings can be large; an effect the other way counts as inactive or inconclusive.

CN(Cc1ccccc1)/C(=N/O)c1cccc(Cl)c1	none (no result: TDP1 block)
COc1ccc(CN([C@H](CO)CC(C)C)S(=O)(=O)N(Cc2ccccc2)[C@H](CO)CC(C)C)cc1	TGFb SMAD3 inh inconclusive, DT40 TDP1 no CPT 23µM, DT40 TDP1 CPT inconclusive, IL-1B inflam inh -88, HepG2 tox 11µM!
O=C(CN1C2CCCC1CC(NC(=O)c1ccco1)C2)Nc1ccccc1C(F)(F)F (configuration not stated)	DT40 TDP1 no CPT 23µM, DT40 TDP1 CPT 23µM
Cc1cccn2c(=O)c(C(=O)NCCc3ccccc3)c(O)nc12	DT40 TDP1 no CPT inconclusive, DT40 TDP1 CPT 16µM (no result: IL-1B inflam inh)
CC(C)C[C@@H](CN)NC(=O)c1nc[nH]c1C(=O)N[C@@H](C)C(=O)CNC[C@H](C)NC(=O)c1nc[nH]c1C(=O)N[C@@H](CC(C)C)C(=O)O	none (no result: TDP1 block)
COc1ccc(CNC(=O)Cn2c(=O)nc(-c3ccccc3)c3ccccc32)cc1OC	DT40 TDP1 no CPT 16.4µM, DT40 TDP1 CPT inconclusive (no result: IL-1B inflam inh)
Cc1nn(C)c(Oc2ccc(Cl)cc2)c1C(=O)Nc1ccc(F)cc1F	DT40 TDP1 no CPT 7.3µM, DT40 TDP1 CPT inconclusive
COCCNC(=O)C1(C)CCCN(Cc2cccc(OC(=O)c3ccccc3)c2)C1 (configuration not stated)	DT40 TDP1 CPT inconclusive (no result: TDP1 block)
O=C(NCC(c1ccco1)N1CCN(c2ccc(F)cc2)CC1)C1CCCCC1 (configuration not stated)	DT40 TDP1 no CPT inconclusive, DT40 TDP1 CPT inconclusive (no result: TDP1 block)
O=C(Nc1ccc(C2=NCCN2)cc1)c1ccc(C(=O)Nc2ccc(C3=NCCN3)cc2)c(Cl)c1	DT40 TDP1 no CPT 5.2µM, DT40 TDP1 CPT 7.3µM
O=C(c1ccc2c(c1)CCN2S(=O)(=O)c1ccc(Cl)cc1)N1CCN(c2ccccc2F)CC1	DT40 TDP1 no CPT 16.4µM, DT40 TDP1 CPT 20.6µM (no result: IL-1B inflam inh)
CCCCOc1ccc(C(C)NC(=O)C2CCCN(S(=O)(=O)CCC)C2)cc1 (configuration not stated)	DT40 TDP1 no CPT 16.4µM, DT40 TDP1 CPT 11.6µM
CCOC(=O)c1c(C)[nH]c(C(=O)OCc2csc(CC(=O)Nc3ccccc3C)n2)c1C	DT40 TDP1 no CPT 13µM, DT40 TDP1 CPT 16µM (no result: TDP1 block)
CC(=O)N1CCN(c2nc3cc(C)ccc3cc2CN(C(=O)c2cccc3ccccc23)C2CC2)CC1	DT40 TDP1 no CPT inconclusive (no result: TGFb SMAD3 inh, TDP1 block, IL-1B inflam inh, HepG2 tox)
O=c1cc(N2CCCCC2)c(-c2ccccc2)nn1Cc1ccc(Cl)cc1Cl	TGFb SMAD3 inh inconclusive, DT40 TDP1 no CPT 18µM, DT40 TDP1 CPT inconclusive
CC(Sc1ccc(S(=O)(=O)N2CCCCCC2)cn1)C(N)=O (configuration not stated)	none
Cn1nnnc1Sc1ncnc2scc(-c3ccccc3C(F)(F)F)c12	TGFb SMAD3 inh inconclusive, TDP1 block 8.91µM (no result: DT40 TDP1 no CPT, DT40 TDP1 CPT, IL-1B inflam inh)
Cc1cccc([S+](=O)([O-])NC2CCN(C#N)CC2)c1	none (no result: TGFb SMAD3 inh, DT40 TDP1 no CPT, DT40 TDP1 CPT, IL-1B inflam inh, HepG2 tox)
CCCCOc1cccc(-c2cc(C(=O)NNC(=S)NCC)c3ccccc3n2)c1	TGFb SMAD3 inh inconclusive, DT40 TDP1 no CPT inconclusive, DT40 TDP1 CPT inconclusive
COc1ccc2cc(C)c3nnc(SCC(=O)Nc4cc(OC)c(OC)cc4C(=O)O)n3c2c1	none
COC(=O)[C@@H](N)CSC/C=C(\C)CC/C=C(\C)CCC=C(C)C	DT40 TDP1 no CPT inconclusive, DT40 TDP1 CPT inconclusive (no result: TGFb SMAD3 inh, IL-1B inflam inh, HepG2 tox)
COc1ccc(CC(=O)NC2CCCCCC2)c(OC)c1	none (no result: TDP1 block)
CCOn1c(=O)c(-c2cccs2)[n+]([O-])c2ccccc21	IL-1B inflam inh inconclusive
O=C(C[C@@H]1CC[C@H](NC(=O)c2ccc3c(c2)OCO3)[C@@H](CO)O1)NCc1ccc(F)cc1	DT40 TDP1 no CPT 12µM, DT40 TDP1 CPT inconclusive (no result: TGFb SMAD3 inh, TDP1 block, HepG2 tox)

Compound activity as filed in PubChem BioAssay.
